# PNC assembly inh: inhibitors of perinucleolar compartment assembly | activity change (PNC), negative = inhibition, % at 10 µM | 140,000 compounds, 3.1% hits | PC3M PTB-GFP, PNC prevalence imaging, 16 h; active compounds read low;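 active = readout at or below -70, meaning at least 70% loss of cells showing the perinucleolar compartment, a nuclear body marking cancer cells; inconclusive = readout between -30 and a set limit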;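 note: plate controls were DMSO wells for no effect and camptothecin positive control wells for full effect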
#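 PC3M cells stably expressing PTB-GFP, 750–1000 cells/well, treated 16 h at 37 °C with compound (23 nl of library stock), in duplicate. After paraformaldehyde fixation and Hoechst stain, imaged at 20x; PNC prevalence scored by image analysis.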
# ALDH1A1 inh: ALDH1A1 (human) enzyme inhibition | 220,000 compounds, 7.3% hits | P00352 | Potency, µM (highest dose often 75.3 µM), for inactives: at the highest dose activity, negative = inhibition, actives largely listed as inhibitors | Purified ALDH1A1, NADH fluorescence, propionaldehyde substrate | AID 1030;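 note: potency is the fitted concentration of half-maximal effect; plate controls were no enzyme wells and a reference inhibitor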
# LMNA splice mod: changes lamin A minigene splicing in HeLa cells. HeLa LMNA splicing GFP/RFP minigene ratio, 48 h. Potency, µM (titrated, usually from 46.1 µM), for the others: top-dose ratio change, negative = inhibition, actives largely listed as inhibitors. 200,000 compounds, 0.01% hits. AID 1487; active = well fitted inhibition curve with a large enough effect in the signal ratio, with a control signal flat, not every such curve was filed as active; inconclusive = small, poorly fitted or top-dose-only effect, or effect the other way, or a change in a side signal; the % refers to the signal ratio; note: potency is the fitted concentration of half-maximal effect
#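 S3 HeLa stable clones carrying a lamin A-EGFP splicing minigene plus DsRed2 were seeded at 600 cells/well in Opti-MEM with 2% FBS, pin-dosed and incubated 48 h at 37°C. Acumen cytometry (488 nm) gave the GFP/RFP total-intensity ratio.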
# HPGD block: HPGD (human) dehydrogenase inhibition | 150,000 compounds, 4.3% hits | P15428 | Potency, µM, for the others: at the top dose activity change, negative = inhibition, usual class: inhibitors | AID 894 | purified HPGD, NADH fluorescence kinetic, PGE2 substrate; note: potency is the fitted concentration of half-maximal effect
# Target sequence (P15428 whole entry, looked up): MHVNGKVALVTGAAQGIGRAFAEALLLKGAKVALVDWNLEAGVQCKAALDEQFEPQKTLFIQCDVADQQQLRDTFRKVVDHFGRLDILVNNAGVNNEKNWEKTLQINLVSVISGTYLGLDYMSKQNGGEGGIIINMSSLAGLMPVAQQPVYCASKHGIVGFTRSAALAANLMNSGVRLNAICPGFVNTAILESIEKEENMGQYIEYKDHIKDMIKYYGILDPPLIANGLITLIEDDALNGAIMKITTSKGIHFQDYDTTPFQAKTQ
#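 20 nM HPGD preincubated 15 min at room temperature with compound in 50 mM Tris-HCl pH 8, 0.01% Tween 20. Started with 1 mM NAD+ and 30 uM prostaglandin E2; NADH fluorescence (360/450 nm) read 5 times over 30-s intervals, last minus first.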
# 12-hLO inh: inhibitors of human 12-lipoxygenase (ALOX12); P18054; purified 12-hLO, xylenol orange hydroperoxide absorbance; Potency, µM (top dose mostly 57.1 µM), inactives show at the top dose activity change, negative = inhibition, hits mostly inhibitors; 150,000 compounds, 0.12% hits; AID 1452; active = well fitted inhibition curve with a large enough effect; inconclusive = small, poorly fitted or top-dose-only effect; note: potency is the fitted concentration of half-maximal effect; nearly all actives have a fitted effect of over 55% in size
#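 Lipoxygenase turnover measured by absorbance at 573 and 405 nm after Fe-XO development. Human 12hLO 150 nM, arachidonate 40 uM, pH 7.0 Hepes buffer with detergent; 15 min compound preincubation, 30 min reaction.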
# * = called active by the depositor; ? = inconclusive; nt = not tested or not shown; [ ] = remark or other dose. Compounds with a hit are over-represented: about 10% of the library has one in this group of screens. Unless noted, calls come from the whole dose curve; as a rule, active = well fitted inhibition curve with a large enough effect (not every such curve was filed as active); inconclusive = small, poorly fitted or top-dose-only effect, or another doubt; inactive = no such curve, though single readings can be large or run the other way. Unless noted, % is set by controls: 0 for no effect and ±100 for the full control effect.
SMILES,PNC assembly inh,ALDH1A1 inh,LMNA splice mod,HPGD block,12-hLO inh
CC1CC(C)CN(S(=O)(=O)c2ccc(NC(=O)C3COc4ccccc4O3)cc2)C1 (stereo not drawn),-122*,-3%,?,-19%,-4%
CCOc1ccccc1-c1ccc(C(=O)O)s1,nt,?,nt,?,1%[0.00818 µM]
Cc1cnc2c(c1SCC(=O)N(C)c1ccccc1)c(=O)n(C)c(=O)n2C,nt,nt,5%[46 µM],nt,nt
CCOc1cc(C)c(C(C)C)cc1S(=O)(=O)N1CCN(C)CC1,7,5µM*,4%,-15%,4%
CCCc1nnc(SCC(=O)Nc2ccc(OC)cc2)n1N,11,?,9%,-11%,-3%
O=C(CSc1cn(CCNC(=O)c2cccs2)c2ccccc12)NC1CCCC1,-16,?,?,20µM*,0%
N#Cc1c(NC(=O)c2ccccc2)sc2c1CCC2,-9,?,-9%,?,-1%
COc1cccc(C(=O)Nc2ccc3c(c2)C(=O)N(CCC(=O)O)C3=O)c1,?,13%,10%,-14%,6%
CCOCC(=O)Nc1cccc(NC(C)=O)c1,?,5%,-7%,-8%,-1%
COc1ccc(-n2nc(C(=O)Nc3nc4ccc(OC)cc4s3)c3ccccc3c2=O)c(OC)c1,39,20µM*,-6%,-6%,1%
O=C(CCS(=O)(=O)c1cccc2nonc12)N1CCCc2ccccc21,3,11µM*,11%,-15%,-8%
C[C@H]1Cc2c(COc3ccccc3)nc3c(c2CO1)CN(S(=O)(=O)c1ccc(Cl)c2nonc12)CC3,nt,?,?,-4%,-6%[11.4 µM]
CS(=O)(=O)Nc1cccc(-c2ccc3ncnc(NCc4cccs4)c3c2)c1,nt,-4%,?,nt,nt
O=C(OCc1nc2ccccc2s1)[C@@H]1CCCN1S(=O)(=O)c1ccccc1F,?,7.9µM*,-1%,-16%,-2%
Cc1ccccc1-c1cc(-c2ccccc2O)on1,6,5%,1%,14µM*,-8%
O=C(NCc1ccccc1)c1nc2c(nnn2Cc2cccc(Cl)c2)c(=O)[nH]1,-28,15%,11%,2.5µM*,-1%
O=c1oc2ccccc2c(Nc2ccc3ccccc3c2)c1[N+](=O)[O-],?,2.2µM*,?,-17%,-13%
CCN(CC)c1ccc(/C=N/n2nnnc2N)c(O)c1,-120*,?,-9%,?,-8%
O=S(=O)(NCc1ccco1)c1cccc2cccnc12,-100*,4%,1%,-9%,-1%
COc1cc2c(cc1OC)C1(O)C(=O)c3ccc(O)c(C(=O)O)c3OC1CO2 (stereo not drawn),nt,-11%,nt,-14%,-4%
O=C(c1ccco1)N(Cc1cccc([N+](=O)[O-])c1)c1ccc(Br)cc1,nt,22µM*,nt,nt,nt
COc1ccc(NC(=O)c2cn3c4c(ccc(Cl)c4c2=O)OC(C)C3)cc1OC (stereo not drawn),nt,nt,-21%[46 µM],nt,nt
Cc1nc2ccccc2c2oc(C(=O)N3CCN(C(=O)c4ccco4)CC3)cc12,27,?,-17%,-22%,3%
COc1cc(C)c(CC/C(C)=C/C=C/C(C)=O)c(C)c1C,nt,?,nt,-18%,nt
COc1ccc(CC(=O)NCc2ccc3c(c2)CCN3C(=O)c2ccccc2)cc1OC,nt,nt,14%[46 µM],nt,nt
Cc1nc2ccn(Cc3cccs3)c(=O)c2cc1C(=O)N1CCN(c2ccccc2)CC1,nt,nt,-1%[46 µM],nt,nt
O=C(Nc1cccc(O)c1)c1cc(S(=O)(=O)N2CCCC2)ccc1Cl,-6,5µM*,?,-7%,1%
